# According to PubChem BioAssay AID686979 (National Center for Advancing Translational Sciences (NCATS), 2013):
# The campaign covered roughly 420,000 compounds. About 50,000 (12%) were called active. Another 26% or so got no clear call; they are omitted. Many of the other results were omitted from the sample, so actives are more common in it than they were. Unmarked numbers belong to inactive results. Calls follow the shape of the dose curve; as a rule, active = well fitted inhibition curve with a large enough effect; inconclusive = small, poorly fitted or top-dose-only effect; inactive = flat fitted curve, though single readings scatter.
# Experiment: qHTS for Inhibitors of human tyrosyl-DNA phosphodiesterase 1 (TDP1): qHTS in cells in presence of CPT; also: nearly all actives have a fitted effect of over 55% in size
# Details: chicken DT40 Tdp1-/-;hTDP1 cells + 20 nM CPT, ATP luminescence, 48 h; series mostly up to 46.2 µM; activity change, negative = growth inhibition: at the top concentration
# Method in brief: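 Cell growth measured by CellTiter-Glo luminescence after a minimum 48 h, 37 C compound exposure with 20 nM CPT in Tdp1-knockout DT40 cells stably expressing hTDP1, seeded 400/well; qHTS titration format.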
# % is scaled to controls: 0 for no effect and ±100 for the full control effect; potency is read from the fitted curve at half-maximal effect.
Compound,Potency,"activity change, negative = growth inhibition [%]"
CC(=O)c1cc(-c2ccccc2)[nH]c1N1CCCC1,16.4 µM (active),
CSc1ccccc1C(=O)OCC(=O)N1CCN(C(C)=O)CC1,,-0.484
CC(C)(O)C(=O)NN(C(=O)c1ccccc1)c1cccc(Br)c1,,-2.93
O=C(NC1CCCC1)C1CCN(C(=O)Nc2cccc(Cl)c2)CC1,,0.714
CCCC(=O)Nc1ccc2c(c1)nc(CCNC(=O)c1ccco1)n2C,,-5.86
CCOC(=O)C1CCc2nc3ccccc3c(=O)n21 (configuration not stated),,-5.68
CCCN(CCC)CCCNC(=O)CNC(=O)c1nn(-c2ccc(OC)cc2)c(=O)c2ccccc12,,11.6
CCOC(=O)C1=CC[C@@H](c2ccccc2)N(S(=O)(=O)c2ccc(C)cc2)[C@H]1c1cccc(OC)c1,23.1 µM (active),
Cc1ccc(C(=O)NCC(=O)OCC(=O)Nc2cccc(S(=O)(=O)N3CCCC3)c2)cc1C,,-26.5
O=C(NCCCN1CCCCC1)c1ccc2c(c1)NC(=O)C(N1CCOCC1)S2 (configuration not stated),,-21.2
CCOC(=O)C1=C(c2ccc(OC)cc2)C(=O)c2ccccc2C1=O,1.16 µM (active),
O=C(Nc1ccccc1C(=O)N1CCCCC1)c1ccco1,,-2.7
O=C(NCCc1ccc(Cl)cc1)C1CC(=O)N(C2CCCCC2)C1 (configuration not stated),,-11.4
Cc1ccc(CNC(=O)CCc2c(C)nc3nc(CNC(=O)OC(C)(C)C)nn3c2C)cc1,,-8.79
CC(=O)Nc1ccc(S(=O)(=O)N2CCN(S(=O)(=O)c3cccs3)CC2)cc1,,4.79
NC(N)=N/N=C/c1ccc(OCc2ccc(Cl)cc2Cl)cc1,25.9 µM (active),
CC(Sc1nc(-c2ccccc2)cc(C(F)(F)F)n1)C(=O)Nc1ccc2c(c1)OCO2 (configuration not stated),,-27.9
CC(C)C(NC(=O)C1CCC(C(C)(C)C)CC1)C(=O)NCCCN1CCCCC1 (configuration not stated),,26.4
CCCNC(=O)C1(C)CCCN(C(=O)c2cccc(OC(C)=O)c2C)C1 (configuration not stated),,-1.02
Cn1nnnc1SCC(=O)Nc1nc2ccccc2s1,,8.1
Cc1ccc(COc2ccc(/C=N/NC(=O)CN3CCCCC3)cc2)cc1,,4.47
CCNC(=O)CC1C(=O)N(c2ccc(OC)cc2)C(=O)N1CCOC (configuration not stated),,-3.13
O=C(Nc1ccc(Cl)c(C(F)(F)F)c1)C1Cc2c(-c3ccccc3Oc3ccccc3)ccnc2O1 (configuration not stated),18.4 µM (active),
COc1ccc(CNC(=O)CSc2n[nH]c(-c3ccc(F)cc3)n2)cc1,,-25.8
Clc1cccc(Cl)c1Cn1nnc(-c2cccs2)n1,,-6.63
CCc1ccc(NC(=O)C2CCCN2S(=O)(=O)c2ccc3nc(-c4ccccc4)[nH]c3c2)cc1 (configuration not stated),23.1 µM (active),

Compound,Potency,"activity change, negative = growth inhibition [%]"
O=C(NCc1ccccn1)Nc1ccc(Cl)cc1,,-13
C=C(C)c1cccc(C(C)(C)NC(=O)NCCN(CC)CC)c1,,-18.1
O=c1c2ccccc2nnn1CSc1nnnn1-c1ccccc1,,-19.1
CCOC(=O)c1c(S(=O)(=O)NCC(=O)Nc2ccc(C)cc2)c(C)n(C)c1C,,-2.49
CC(=O)c1cccc(NC(=O)c2ccncc2)c1,,-9.21
O=C(/C=C/c1ccco1)NC(=S)N1CCCCC1,,-15
Nc1cc(C(=O)N2CCN(c3ccccc3Cl)CC2)ccc1N1CC2CC(C1)c1cccc(=O)n1C2 (configuration not stated),inactive,
CC1=C(C(=O)OC2CCCCC2)C(c2cccnc2)n2ncnc2N1 (configuration not stated),14.6 µM (active),
O=C(NCc1ccc(Cl)cc1)NCc1ccc(Cl)cc1,,-7.05
CCc1ccc(NC(=O)CC2C(=O)NCCN2C(=S)Nc2ccccc2)cc1 (configuration not stated),,-7.73
Cc1ccc(Cn2cc(CCC(=O)NCc3ccc(OC(C)C)cc3)c3ccccc32)cc1,23.1 µM (active),
Cc1ccc(/C=N/NC(=O)Cn2ccc(C(F)(F)F)n2)o1,,11.8
CCOC(=O)C1(C)NC(c2ccco2)C2C(=O)N(c3ccccc3)C(=O)C21 (configuration not stated),,2.33
CC(=O)c1c(C)n(S(=O)(=O)c2ccc(Cl)cc2)c2ccc(NS(=O)(=O)c3ccc(Cl)cc3)cc12,10.3 µM (active),
CSc1ccccc1NC(=O)c1ccc2c(c1)CCN2S(C)(=O)=O,,0.0239
CN(CC(=O)Nc1cccc(F)c1)CC(=O)Nc1cccc([N+](=O)[O-])c1,,-27.1
COc1ccccc1OCc1ccc(C(=O)NC(C)c2ccccc2)o1 (configuration not stated),,1.09
COc1ccc(OC)c(C(=O)c2ccc(Cl)cc2)c1,,2.77
O=C(CSc1ncn[nH]1)N/N=C/c1ccc(F)cc1,,0.0663
COCCNC(=O)C1C(=O)Nc2ccccc2C(=O)N1c1ccc2c(c1)OCCO2 (configuration not stated),inactive,
CCCCCCCCCCCCCCCCO,,-5.61
Fc1ccccc1/C=N/n1c(-c2cccnc2)n[nH]c1=S,,5.67
CC1=C(C(=O)OC2CCCCC2)C(c2ccccc2F)NC(=O)N1 (configuration not stated),,-0.323
COc1ccc(Nc2nc(N)nc(CSC(=S)N3CCC(C)CC3)n2)cc1,,-19.7
CC1CCCCC12NC(=O)N(CC(=O)Nc1ccc(S(=O)(=O)Nc3ncccn3)cc1)C2=O (configuration not stated),,0.923
Cc1ccc(F)cc1S(=O)(=O)Nc1cccc(C(=O)N2CCCC(C(N)=O)C2)c1 (configuration not stated),,13.4
